40 compounds from PubChem BioAssay (Tox21) can be followed below.

Calls of active or inactive are those of the source. Where a call stands in place of a potency, no number is given. Calls follow the shape of the full dose curve.
Potency is read from the fitted curve at half-maximal effect.

For the test, the target named is Estrogen receptor (Homo sapiens) (UniProt P03372). Kind of test: qHTS assay to identify small molecule agonists of the estrogen receptor alpha (ER-alpha) signaling pathway in the presence of an antagonist (AID 1259383). Also: nearly all actives have a fitted effect of over 15% in size. The settings on record: VM7Luc4E2 cells, ERE-luciferase, +ICI-182,780, 22 h; series mostly up to 92.4 µM. An excerpt: National Center for Advancing Translational Sciences [NCATS] NIH Chemical Genomics Center [NCGC] U.S. Environmental Protection Agency [EPA] National Institutes of Environmental Health Sciences [NIEHS] National Toxicology Program [NTP] Assay overview: Estrogen receptor (ER), a member of nuclear hormone receptor plays an important role in development, metabolic homeostasis and reproduction. Two subtypes of ER, ER-alpha and ER-beta, have similar expression patterns with some uniqueness in both types. Endocrine disrupting chemicals (EDCs) and their interactions with steroid hormone receptors like ER causes disruption of normal endocrine function. Therefore, it is important to understand the effect of environmental chemicals in ER signaling pathway. For identifying ER agonists, VM7Luc4E2 cell line has been used in the current assay. VM7Luc4E2 cell line (provided by Denison MS, University of California) endogenously expresses full-length ER-alpha and is stably transfected with a plasmid containing four estrogen responsive elements (ERE) upstream of a luciferase reporter gene. This current screening for measuring luciferase reporter gene activity using VM7Luc4E2 cells against Tox21 10K library collection is a confirmation study on agonist mode screening in presence of ER-antagonist (ICI-182,780) at 10.0nM final concentration.
Sequence of Estrogen receptor (Homo sapiens) (P03372 whole entry, looked up): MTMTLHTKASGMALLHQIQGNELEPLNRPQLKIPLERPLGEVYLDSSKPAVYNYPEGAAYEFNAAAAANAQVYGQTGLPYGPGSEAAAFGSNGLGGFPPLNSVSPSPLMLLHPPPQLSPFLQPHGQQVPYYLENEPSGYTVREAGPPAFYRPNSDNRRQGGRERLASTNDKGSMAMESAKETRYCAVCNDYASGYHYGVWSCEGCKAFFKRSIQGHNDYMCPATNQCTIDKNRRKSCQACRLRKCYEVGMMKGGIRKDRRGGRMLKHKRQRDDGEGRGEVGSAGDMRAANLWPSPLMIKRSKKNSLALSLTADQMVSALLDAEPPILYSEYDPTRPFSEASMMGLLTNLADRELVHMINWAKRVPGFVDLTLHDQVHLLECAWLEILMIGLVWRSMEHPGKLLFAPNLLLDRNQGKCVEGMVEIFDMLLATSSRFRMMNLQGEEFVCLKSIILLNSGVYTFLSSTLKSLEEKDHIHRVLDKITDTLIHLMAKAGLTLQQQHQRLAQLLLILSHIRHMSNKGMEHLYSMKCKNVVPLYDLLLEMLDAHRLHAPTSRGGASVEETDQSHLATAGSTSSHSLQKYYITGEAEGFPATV
Assay Protocol Summary: VM7Luc4E2 cells were cultured in phenol red free assay medium containing 10% charcoal stripped FBS for 5 days prior to the assay. The cells were dispensed at 4,000 cells in 4uL of assay medium per well into white wall/solid-bottom 1536-well plates (Corning Life Sciences, Corning, NY) using a Multidrop Combi (Thermo Fisher Scientific Inc., Waltham, MA) dispenser. After the assay plates were incubated at 37C and 5% CO2 for 24hr, 1uL of 10.0nM (final concentration) ICI-182,780 or assay buffer was added using two separate tips of Flying Reagent Dispenser (FRD, Aurora Discovery, San Diego, CA). Then 23nL of compounds dissolved in DMSO at 15 concentrations and positive controls or DMSO only was transferred to the assay plates by a Pintool station (Wako, San Diego, CA). The assay plates were incubated at 37C and 5% CO2 for 22hr. For luciferase read, 4uL/well ONE-Glo reagent (Promega Corporation, Madison, WI) was added to each well using FRD and after 30min incubation at room temperature, luminescence signal was measured on ViewLux plate reader (PerkinElmer, Shelton, CT).
(Quantitative high-throughput screening tests each substance at several concentrations.)
As for `CCCCC(CC)COP(=O)(O)O` (stereo not given), the Potency result is “inactive”.

On to `c1ccc2sc(SN(C3CCCCC3)C3CCCCC3)nc2c1`, for which the Potency entry was “inactive”.

`CO[C@]1(NC(=O)CSC(F)F)C(=O)N2C(C(=O)O)=C(CSc3nnnn3CCO)CO[C@H]21`: the Potency entry is “inactive”.

For the compound `O=c1[nH]c2ccc(Cl)cc2o1`, the Potency result is “inactive”.

Regarding `Cc1ccccc1N=C(N)Nc1ccccc1C`, the Potency entry is “inactive”.

`C1C[C@@H]2[C@H]3CC[C@H](C3)[C@@H]2C1`: the Potency result is “inactive”.

Turning to `C[C@H]1c2cccc(O)c2C(O)=C2C(=O)[C@]3(O)C(O)=C(C(N)=O)C(=O)[C@@H](N(C)C)[C@@H]3[C@@H](O)[C@@H]21`, the Potency entry was “inactive”.

As to `Cc1cc2c(OCC(CNC(C)(C)C)OC(=O)c3ccccc3)cccc2[nH]1` (stereo not given), the Potency entry was “inactive”.

Take `O=C(O)CCc1nc(-c2ccccc2)c(-c2ccccc2)o1`: the Potency entry was “inactive”.

Take `N#CCCN(CCO)CCO`: the Potency result was “inactive”.

With `Oc1c(I)cc(I)c2cccnc12`, the Potency result is “inactive”.

Take `CC(=O)Oc1ccc([N+](=O)[O-])cc1CCl`: the Potency result is “inactive”.

For the compound `Cc1c(C)c2c(c(C)c1OC(=O)CCC(=O)OCCO)CC[C@@](C)(CCC[C@H](C)CCC[C@H](C)CCCC(C)C)O2`, the Potency result is “inactive”.

As to `C=COCC(C)C`, the Potency entry was “inactive”.

On to `C/C=C(/C(=C/C)c1ccc(O)cc1)c1ccc(O)cc1`, for which the Potency is 15 nM (active).

For the compound `CCc1ccccc1`, the Potency entry was “inactive”.

In the case of `CC1(C)O[C@@H]2C[C@H]3[C@@H]4C[C@H](F)C5=CC(=O)C=C[C@]5(C)[C@H]4[C@@H](O)C[C@]3(C)[C@]2(C(=O)CO)O1`, the Potency entry is “inactive”.

For `CCOC(=O)c1ccccc1C(=C1C=C(Br)C(=O)C(Br)=C1)c1cc(Br)c(O)c(Br)c1`, the Potency entry is “inactive”.

For `O=C1c2ccccc2C(=O)C1c1ccc(Br)cc1`, the Potency result is “inactive”.

In the case of `O=C=Nc1ccc(Cl)c(Cl)c1`, the Potency entry was “inactive”.

For `O=C(Cn1ccnc1[N+](=O)[O-])NCCO`, the Potency entry is “inactive”.

On to `C=C1CCC2CC1C2(C)C` (stereo not given), for which the Potency result was “inactive”.

Take `FC(F)(F)c1ccccc1Cl`: the Potency result is “inactive”.

In the case of `CC(C)(C)C(=O)C(=O)O`, the Potency result was “inactive”.

For `CC1=Nc2ccc3ccccc3c2C1(C)C`, the Potency result is “inactive”.

Turning to `O=C(CCCN1CC=C(n2c(=O)[nH]c3ccccc32)CC1)c1ccc(F)cc1`, the Potency entry was “inactive”.

Take `CCCCCCCCCI`: the Potency entry was “inactive”.

Take `Nc1nnc(-c2ccc([N+](=O)[O-])o2)o1`: the Potency entry is “inactive”.

With `Oc1ccc(Cl)c2cccnc12`, the Potency entry is “inactive”.

Turning to `C[C@H]1C[C@H](O)c2ccsc2S1(=O)=O`, the Potency entry was “inactive”.

Consider `C=C(C)[C@@H]1CCC2=CCC[C@@H](C)[C@]2(C)C1`, for which the Potency result was “inactive”.

In the case of `O=c1cc(-c2ccccc2)oc2ccc3ccccc3c12`, the Potency was 686 nM (active).

`CCCCCCC(C)(C)C(=O)O`: the Potency result is “inactive”.

Regarding `Cc1ccc(Cl)c(Nc2ccccc2C(=O)O)c1Cl`, the Potency result was “inactive”.

Consider `CC(=O)NC1(c2cccc(F)c2)CCN(CC[C@@]2(c3ccc(Cl)c(Cl)c3)CN(c3ccccc3)C(=O)CO2)CC1`, for which the Potency result is “inactive”.

For the compound `CC(C)Nc1cccnc1N1CCN(C(=O)c2cc3cc(NS(C)(=O)=O)ccc3[nH]2)CC1`, the Potency entry is “inactive”.

On to `CCCCN(CCCC)C(C(N)=O)c1ccc(OC)cc1` (stereo not given), for which the Potency entry is “inactive”.

Turning to `C=C(C)C(=O)OCCOCCOC(=O)C(=C)C`, the Potency entry is “inactive”.

Regarding `CN1C(C(=O)Nc2ccccn2)=C(O)c2sccc2S1(=O)=O`, the Potency entry was “inactive”.

With `CC(C)c1nc(CN(C)C(=O)N[C@H](C(=O)N[C@@H](Cc2ccccc2)C[C@H](O)[C@H](Cc2ccccc2)NC(=O)OCc2cncs2)C(C)C)cs1`, the Potency result was “inactive”.
